# Experimental data published in PubChem BioAssay (NCATS).
# A number with no mark means an inactive call. Calls of active or inactive are those of the source. Calls come from the whole dose curve.
# Target: Tumor susceptibility gene 101 protein (Homo sapiens) (UniProt Q99816)
# Test: qHTS Validation Assay for Iinhibitors of HIV-1 Budding by Blocking the Interaction of PTAP/TSG101 (AID 485342); note: 0% is about no effect
# Settings: TSG101-PTAP binding, fluorescence polarization, 4-point titration; series mostly up to 115 µM; fluorescence change: at the top concentration
# Source text: NIH Molecular Libraries Probe Production Network [MLPCN]
# NIH Chemical Genomics Center [NCGC]
# PI Name: Dr. Eric Freed, NCI
# Stages of the HIV-1 replication cycle, specifically virus assembly and release, provide underexploited targets for the development of novel antiviral inhibitors. The late stages of HIV-1 replication are mediated by the Gag precursor protein, Pr55Gag. Expression of Pr55Gag is both necessary and sufficient for the production of virus-like particles from Gag-expressing cells. The Gag protein hijacks key host proteins involved in endocytic machinery of the host cell to promote endosomal processing and viral budding. The budding process requires a direct interaction between a […] (PTAP) motif in the p6 domain of Gag and the cellular endosomal sorting protein known as Tsg101. In this way, the Gag PTAP motif promotes the host cells to recruit viral particles to the plasma membrane where the new viral particles are released, effectively turning the host cells into viral factories. A fluorescence anisotropy assay has been developed to quantitatively measure the PTAP-Tsg101 interaction which can be used to screen for inhibitors of this interaction.
# NCGC Assay Protocol Summary:
# Two uL of the Tsg101 binding domain in buffer (10 mM HEPES pH 7.5; 0.15 M NaCl, 0.01% Tween 20; 3 mM EDTA;0.1 mM TCEP) was dispensed into Greiner black MB 1536-well plates (final concentration 10 uM). Then, 23 nL of compounds or DMSO were delivered to each well using a pin tool. Finally, 2 uL of a FITC-labeled peptide containing the PTAP motif (1) in the same buffer was dispensed (50 nM final concentration) and the binding was allowed to proceed for 20 min. at r.t. Fluorescent polarization was determined using FITC excitation and polarized emission filters on a Perkin Elmer Viewlux.
# Keywords: Tsg101, PTAP, Gag, HIV, fluorescent polarization, MLSMR, MLPCN, NIH Roadmap, qHTS, NCGC
# Chain of Tumor susceptibility gene 101 protein (Homo sapiens) (Q99816 whole entry, looked up): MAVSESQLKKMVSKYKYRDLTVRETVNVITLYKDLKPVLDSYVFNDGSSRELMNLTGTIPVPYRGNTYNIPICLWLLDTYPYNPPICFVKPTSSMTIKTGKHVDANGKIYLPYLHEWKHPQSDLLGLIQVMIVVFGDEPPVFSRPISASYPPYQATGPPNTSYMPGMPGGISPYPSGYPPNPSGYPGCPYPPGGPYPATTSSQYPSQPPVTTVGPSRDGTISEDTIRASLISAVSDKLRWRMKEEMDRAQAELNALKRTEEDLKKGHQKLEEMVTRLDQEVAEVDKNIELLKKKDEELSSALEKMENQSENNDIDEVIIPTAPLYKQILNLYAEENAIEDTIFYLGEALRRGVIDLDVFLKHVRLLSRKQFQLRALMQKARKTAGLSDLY
SMILES,fluorescence change [%],outcome
CCc1cccc2c3c([nH]c12)C(CC)(CC(=O)O)OCC3 (stereo not given),0.729,–
O=C(c1ccc(OCCN2CCCCC2)cc1)c1c(-c2ccc(O)cc2)sc2cc(O)ccc12,-5.77,–
COC(=O)Nc1nc2ccc(C(=O)c3cccs3)cc2[nH]1,4.77,–
CN1C2CCC1CC(OC(=O)C(CO)c1ccccc1)C2 (stereo not given),–,inactive
N[C@@H](Cc1c[nH]c2ccc(O)cc12)C(=O)O,1.34,–
Cc1cn([C@H]2C=C[C@@H](CO)O2)c(=O)[nH]c1=O,1.28,–
NC12CC3CC(CC(C3)C1)C2,3.15,–
Nc1nc2c(ncn2COC(CO)CO)c(=O)[nH]1,3.24,–
Nc1ccn([C@H]2CC[C@@H](CO)O2)c(=O)n1,-1.37,–
C[C@H]1c2cccc(O)c2C(O)=C2C(=O)[C@]3(O)C(O)=C(C(N)=O)C(=O)[C@@H](N(C)C)[C@@H]3[C@@H](O)[C@@H]21,3.49,–
Clc1ccc(C(c2ccccc2Cl)C(Cl)Cl)cc1 (stereo not given),-3.83,–
Cc1cn([C@H]2C[C@H](N=[N+]=[N-])[C@@H](CO)O2)c(=O)[nH]c1=O,1.89,–
CN1CCN(C2=Nc3cc(Cl)ccc3Nc3ccccc32)CC1,-0.535,–
NC(=O)NO,-1.19,–
Cn1ccc2cc3c(cc21)CCN3C(=O)Nc1cccnc1,0.587,–
CN(C)CCOC(c1ccccc1)c1ccccc1,4.34,–
O=C(CCCN1CCC(O)(c2ccc(Cl)cc2)CC1)c1ccc(F)cc1,-7.74,–
O=C1Cc2cc(CCN3CCN(c4nsc5ccccc45)CC3)c(Cl)cc2N1,-17.1,–
CN1C(C(=O)Nc2ccccn2)=C(O)c2ccccc2S1(=O)=O,2.95,–
CC(C(=O)O)c1cccc(C(=O)c2ccccc2)c1 (stereo not given),-0.973,–

SMILES,fluorescence change [%],outcome
Clc1ccccc1C(c1ccccc1)(c1ccccc1)n1ccnc1,-2.91,–
Cc1cnc(C(=O)NCCc2ccc(S(=O)(=O)NC(=O)NC3CCCCC3)cc2)cn1,-1.75,–
CCOC(=O)c1ncn2c1CN(C)C(=O)c1cc(F)ccc1-2,2.51,–
CN(C)CCCN1c2ccccc2CCc2ccc(Cl)cc21,2.89,–
CN(C)CCC=C1c2ccccc2C=Cc2ccccc21,-1.88,–
Cc1cc(C(C)(C)C)c(O)c(C)c1CC1=NCCN1,-7.08,–
O=c1[nH]cc(F)c(=O)[nH]1,4.52,–
CN1CCC(=C2c3ccccc3C=Cc3ccccc32)CC1,2.28,–
CC(C)(Oc1ccc(C2CC2(Cl)Cl)cc1)C(=O)O (stereo not given),3.44,–
COc1cc2c(c(OC)c1OC)-c1ccc(OC)c(=O)cc1[C@@H](NC(C)=O)CC2,3.23,–
NC(CO)C(=O)NNCc1ccc(O)c(O)c1O (stereo not given),-0.286,–
CN1CCN2c3ccccc3Cc3ccccc3C2C1 (stereo not given),-11.2,–
OCCN1CCN(CCCN2c3ccccc3Sc3ccc(C(F)(F)F)cc32)CC1,-5.43,–
CCC1(c2ccccc2)C(=O)NCNC1=O,3.56,–
CNCCCC12CCC(c3ccccc31)c1ccccc12,-6.4,–
CC12CC3CC(C)(C1)CC(N)(C3)C2,2.22,–
COc1ccc2c(c1)c(CC(=O)O)c(C)n2C(=O)c1ccc(Cl)cc1,4.07,–
NCCc1cnc[nH]1,1.8,–
NCCS(=O)(=O)O,1.46,–
CCN1CCCC1CNC(=O)c1cc(S(=O)(=O)CC)c(N)cc1OC (stereo not given),-4.31,–
